# The list is not random: actives were taken first. Their share in the collection is about 3.5%.
# Mtb hypoxia inh: Mtb hypoxia fluorescent reporter inhibition. M. tuberculosis hypoxia-regulated fluorescent reporter, fluorescence. AID 1159583. fluorescence inhibition, % (no concentration beside the values). 300,000 tested, 0.1% active; in the data active = fluorescence inhibition mostly above about 23%, no sharp cut-off; inactive = mostly below about 17%
# Mtb UGM inh: inhibitors of M. tuberculosis UDP-galactopyranose mutase. P9WIQ1. purified UGM, fluorescence polarization probe displacement. inhibition, % at 10 µM. 320,000 tested, 0.06% active. AID 504406; in the data active = inhibition above about 10%, passing the limit was not always enough; inconclusive = no clear call, values can overlap the other calls
# Rv3671c inh: Rv3671c (M. tuberculosis) protease inhibition; P9WHR9; inhibition, % at 5.96 µM; 320,000 tested, 0.048% active; AID 2606; in the data active = inhibition above about 38%;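 also: extracellular domain of Rv3671c used as enzyme; 0% = enzyme with DMSO and 100% = no enzyme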
# Target sequence (P9WHR9 whole entry, looked up, the tested form may be a part): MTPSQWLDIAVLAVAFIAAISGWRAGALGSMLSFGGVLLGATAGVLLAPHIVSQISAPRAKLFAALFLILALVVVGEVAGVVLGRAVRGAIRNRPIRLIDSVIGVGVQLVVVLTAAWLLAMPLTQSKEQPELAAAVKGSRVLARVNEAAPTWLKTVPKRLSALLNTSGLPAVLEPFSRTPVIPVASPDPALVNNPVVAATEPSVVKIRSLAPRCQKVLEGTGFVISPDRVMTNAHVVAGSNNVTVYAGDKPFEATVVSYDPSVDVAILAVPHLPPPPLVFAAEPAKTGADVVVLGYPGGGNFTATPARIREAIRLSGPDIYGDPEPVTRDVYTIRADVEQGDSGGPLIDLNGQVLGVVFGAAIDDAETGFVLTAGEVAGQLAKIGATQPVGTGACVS
# Mtb FBA inh: inhibits M. tuberculosis FBA enzyme | P9WQA3 | purified M. tuberculosis FBA, fluorescence read-out | inhibition, % at 1 µM | 360,000 tested, 2.3% active | AID 588726; in the data active = inhibition above about 27%;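 also: 0% = vehicle and 100% = reference inhibitor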
# FadD28 binding: blocks FadD28 binding to the bisubstrate probe; AID 588549; inhibition, % at 12.5 µM; fluorescence polarization; 360,000 tested, 0.22% active; in the data active = inhibition above about 8.5%, passing the limit was not always enough; inconclusive = no clear call, values can overlap the other calls
# GDH-TPI counter: inhibits GDH-TPI coupling enzymes, artifact for Mtb FBA screen. GDH-TPI coupled enzyme counterscreen, NADH absorbance. inhibition, % at 4.8 µM. 360,000 tested, 1.2% active; in the data active = inhibition above about 30%;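 also: 0% = DMSO wells and 100% = wells lacking the enzyme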
# Active calls of the source: *; ? = inconclusive; / = no result shown; + = active, no number; ! = repeats disagree.
SMILES,Mtb hypoxia inh,Mtb UGM inh,Rv3671c inh,Mtb FBA inh,FadD28 binding,GDH-TPI counter
CN(C)CCCNc1nc(N)c([N+](=O)[O-])c(NCCO)n1,-4,-1,4,-3,-3,38*
Cc1c(C)c2ccc(OCc3ccc(C(=O)O)o3)c(C)c2oc1=O,-5,3,4,131*,-7,26
COc1ccc2[nH]c3nc(SCC(=O)NNC(=O)c4ccc(OC)c(OC)c4)nnc3c2c1,-4,0,-10,0,-1,41*
C#C[C@]1(O)CCC2C3CCC4=CC(=O)CCC4C3CC[C@@]21CC (some centres not stated),-8,/,/,/,/,/
Cn1c2ccc(Br)cc2c2nnc(SCC(=O)O)nc21,9,1,6,-1,-2,31*
CCOC(=O)CCc1c(C)c2ccc(OCc3ccc([N+](=O)[O-])cc3)cc2oc1=O,2,1,10,8,0,2
CC1CN(C(C)CO)C(=O)c2cc(NS(=O)(=O)c3ccc(F)cc3)ccc2OC1CN(C)C(=O)NC1CCCCC1 (configuration not stated),-3,/,/,/,/,/
O=C1C(Cl)=C(N2CCOCC2)C(=O)N1c1ccccc1Cl,-3,1,-16,-1,0,36*
N#CCC(=O)Nc1ccccc1C(=O)O,/,0,-2,2,-2,6
CC(C)(C)c1nnc(NN=Cc2ccccc2O)n(N)c1=O,-4,/,/,/,/,/
O=C(NN=Cc1cccs1)c1ccc2ncccc2c1,9,/,/,/,/,/
C(=N\Nc1nc2ccccc2[nH]1)/c1ccc2ncccc2c1,/,0,4,2,-2,33*
O=C(O)c1cc(-c2ccccc2)nc2nc(N3CCCCC3)sc12,17,2,-2,/,/,/
C=CCOC(=O)C(=O)C=Cc1ccc2c(c1)Cc1ccccc1-2,17,/,/,/,/,/
CCN(CC)c1ccc(C=NNc2nc3ccccc3[nH]2)cc1,7,/,/,/,/,/
Cc1cccc(N2C(=O)c3cccc4c(N)ccc(c34)C2=O)c1,/,39*,11,-11,-2,-10
Cn1c(=O)cc(C(=O)N/N=C/c2ccc(Cl)cc2)[nH]c1=O,/,-1,9,-1,0,16
COc1ccc(-c2nc(C#N)c(NCc3ccco3)o2)cc1,3,2,6,117*,-3,-2
COc1ccc(CNC(=O)C2CCN(S(=O)(=O)c3c(C)noc3/C=C/N(C)C)CC2)cc1,-6,3,-15,9,2,45*
Cc1cc(C=NNC(=O)c2ccc(O)cc2)c(C)n1CC(C)C,-6,/,/,/,/,/
Cc1cc(O)c(C=Nc2ccc(N3CCOCC3)cc2)c(C)c1Cl,8,4,-1,-2,-1,14
CNc1cncc(-c2cccc(C(=O)NCCN(C)C)c2)n1,/,/,/,121*,-4,15
Cc1cccc(Nc2nc(-c3c(C)nc4ccccn34)cs2)c1,21,-1,0,1,-5,7
CC=CC(=O)Nc1cccc(C2=NOC3(C2)CC(C(N)=O)N(C(=O)CC(c2ccccc2)c2ccccc2)C3)c1 (configuration not stated),9,/,/,/,/,/
CC(=O)NN=C(C)CC(=O)NC(C)(C)C,6,/,/,/,/,/
SMILES,Mtb hypoxia inh,Mtb UGM inh,Rv3671c inh,Mtb FBA inh,FadD28 binding,GDH-TPI counter
CCOC(=O)N1CCC(N2C(=O)c3ccccc3C2Nc2ccc3c(C)cc(=O)oc3c2)CC1 (configuration not stated),0,0,-1,+,-1,20
Fc1ccc(NN=C2CCSc3sccc32)c(F)c1,12,/,/,/,/,/
CCC(=O)Nc1ccc2oc(-c3cccc(C)c3)nc2c1,15,4,0,139*,-4,5
C/C(=N\NP(=S)(c1ccccc1)c1ccccc1)c1ccc(O)cc1O,/,-1,-7,-3,-2,32*
Cc1ccc(CNC(=O)c2ccccc2NS(=O)(=O)c2ccc(Cl)nc2)cc1,2,-1,1,2,-2,3
COc1ccc(C=NNC(=S)Nc2cc(C(F)(F)F)ccc2Cl)cc1,14,/,/,/,/,/
CC(=NNC(=O)Cc1c(C)[nH][nH]c1=O)c1ccc(Cl)c(Cl)c1,2,/,/,/,/,/
CN(N=Nc1ccc([N+](=O)[O-])cc1)c1ccccc1,/,26*,-7,-9,0,13
COC(=O)c1ccc(C(=O)OC)c(NC(=S)N2CCCC2)c1,1,1,-1,3,0,2
CN(C)c1ccc(C(=O)c2ccc(N(C)C)c3ccccc23)cc1,-1,0,-4,-1,-1,34*
COc1ccc(/C=N/NC(=O)CSCc2ccc([N+](=O)[O-])cc2)cc1OC,/,0,8,0,-1,41*
COc1ccc(NC(=O)N(C)CC2Oc3ccc(NC(=O)Cc4ccccc4)cc3C(=O)N(C(C)CO)CC2C)cc1 (configuration not stated),-6,/,/,/,/,/
CCN(CC(=O)Nc1c(F)cccc1F)C(=O)Cc1ccccc1,15,2,-1,-2,9.7*,-6
Cc1ccc(NC(=O)c2cc(S(=O)(=O)N(C)C)ccc2N2CCCC2)cc1S(=O)(=O)N(C)C,-5,1,8,1,-2,2
NC(=O)C1CCN(C(=O)c2cc(-c3ccc(Cl)s3)nc3ccccc23)CC1,-13,1,-2,127*,-2,34*
O=Cc1ccc(O)c(O)c1,-1,0,4,-3,-3,28
Cc1oc2c(CN3CCCC(C)C3)c(O)ccc2c(=O)c1-c1ccccc1 (configuration not stated),4,1,0,136*,0,28
COc1ccc(/C=N/NC2=NS(=O)(=O)c3ccccc32)cc1OC(C)=O,/,4,-3,-1,/,32*
CC(=O)Nc1ccc(S(=O)(=O)C(C#N)c2nc3ccccc3nc2NCCCO)cc1 (configuration not stated),12,1,-12,+,-2,24
COc1ccc(Cl)cc1C(=O)NN=C1CCCC1,-13,1,1,-1,-3,16
COc1ccc(C2CC(=O)C3=C(C2)Nc2ncnn2C3c2ccccc2)cc1 (configuration not stated),/,1,12,5,-9,7
COc1ccc(CCNC(=O)c2c(N)n(CCN3CCOCC3)c3nc4ccccc4nc23)cc1OC,3,0,1,12,1,3
COC(=O)C=c1sc(=C(C#N)C(=O)N2CCOCC2)n(-c2ccccc2)c1=O,20,/,/,/,/,/
O=C(NN=Cc1cccnc1)c1ccccc1[N+](=O)[O-],7,/,/,/,/,/
CNc1cncc(-c2cccc(O)c2)n1,/,/,/,200*,1,25

# Compound activity from PubChem BioAssay.
